High-throughput results (PubChem BioAssay)
HCV inhibitor – qHTS Assay for Inhibitors of Hepatitis C Virus (HCV) | Huh7.5.1 HCVcc-Cre infection, luciferase reporter, 44 h | Potency, µM (top dose mostly 41.8 µM), for inactives: at the top dose activity change, negative = inhibition, most hits filed as inhibitors | actives 3.4% (n = 340,000); note: potency is the fitted concentration of half-maximal effect; % is set by controls: 0 for no effect and ±100 for the full control effect
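Whole-lifecycle infectious HCVcc-Cre system; cells 1,000/well, compound then virus (~0.5 moi) added 4 h after plating, 44 h culture. Luciferase read 15 sec following 15 min substrate incubation, room temp.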
Pf growth 48h – Primary qHTS for delayed death inhibitors of the malarial parasite plastid, 48 hour incubation | P. falciparum luciferase growth in erythrocytes, 48 h | actives 5.9% (n = 310,000) | AID 504832, 2011 | Potency, µM (series often up to 28.7 µM), without a hit: top-dose activity change, negative = inhibition, hits mostly inhibitors; note: potency is the fitted concentration of half-maximal effect; % is set by controls: 0 for no effect and ±100 for the full control effect
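Read-out is firefly luciferase luminescence from an integrated reporter in P. falciparum, so falling signal marks reduced parasite growth. Infected erythrocytes were at 2% hematocrit and 0.1% parasitemia (final) in Albumax-supplemented RPMI 1640.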
Sm TGR inh – qHTS Assay for the Inhibitors of Schistosoma Mansoni Peroxiredoxins; AID 485364, 2010; Schistosoma mansoni thioredoxin glutathione reductase (TGR), Q962Y6; Potency, µM (top dose mostly 114 µM), inactives show at the highest dose activity change, negative = inhibition, most hits filed as inhibitors; actives 3% (n = 360,000); purified TGR, DTNB reduction, TNB absorbance 405 nm; note: potency is the fitted concentration of half-maximal effect; % is set by controls: 0 for no effect and ±100 for the full control effect; nearly all actives have a fitted effect of over 60% in size
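TGR 20 nM + NADPH 100 uM (dispensed conc.), cpd preinc 15 min RT; start with NADPH (500 uM addition) then DTNB (15 mM addition). Kinetic TNB absorbance, 405 nm filter. Four-parameter Hill fit across titration.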
Pf growth 96h – Primary qHTS for delayed death inhibitors of the malarial parasite plastid, 96 hour incubation. P. falciparum luciferase reporter growth, 96 h. Potency, µM (doses to about 28.7 µM), inactives show at the highest dose activity change, negative = inhibition, usual class: inhibitors. actives 6.9% (n = 320,000). AID 504834, 2011; note: potency is the fitted concentration of half-maximal effect; % is set by controls: 0 for no effect and ±100 for the full control effect
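P. falciparum expressing integrated firefly luciferase grown in erythrocytes (2% hematocrit, 0.05% parasitemia final) with compounds for 96 hours at 37 C, 5% CO2. Growth inhibition read as loss of luminescence after adding luciferase detection reagent.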
SARS PLpro yeast – qHTS of Yeast-based Assay for SARS-CoV PLP; S. cerevisiae expressing SARS-CoV PLpro, growth rescue; Potency, µM (top dose mostly 32.9 µM), for the others: at the highest dose activity, positive = growth rescue, hits mostly activators; actives 0.19% (n = 330,000); AID 485353, 2010; calls by dose curve; note: potency is the fitted concentration of half-maximal effect; 0% is about no effect; nearly all actives have a fitted effect of over 55% in size
HCMV antiviral – qHTS Assay for inhibitors of the human cytomegalovirus (HCMV) | actives 4.5% (n = 410,000) | AID 1259415, 2018 | activity change, negative = inhibition, % at 57.5 µM | HFF cells, HCMV-luciferase reporter, 72 h; hits give low values; in the data active = activity change below about -60%; inconclusive = no clear call, values can overlap the other calls; inactive = above about -39%; note: % is set by controls: 0 for no effect and ±100 for the full control effect
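Cell-based, HFFs, 1000 cells/well, 16 h 37C; cpds in DMSO + HCMV-luc, MOI 1 PFU/cell; 72 h 37C; OneGlo luminescence after 5 min RT; norm. to buffer vs Salinomycin 10uM.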
* hit, by the source's call; ? = inconclusive; · = no result shown. The list is not random: actives were taken first. Their share in the collection is about 15%. Unless noted, calls come from the whole dose curve; as a rule, active = well fitted curve in the direction sought with a large enough effect; inconclusive = small, poorly fitted or top-dose-only effect, or another doubt; inactive = no such curve, though single readings can be large; an effect the other way counts as inactive or inconclusive.

SMILES | HCV inhibitor | Pf growth 48h | Sm TGR inh | Pf growth 96h | SARS PLpro yeast | HCMV antiviral
COC(=O)C1(C)NC(c2ccco2)C2C(=O)N(c3ccc(C)cc3)C(=O)C21 (centres undefined) | 25% | 0% | -32% | ? | -11% | -8
Cc1ccc(/C=C/C(=O)Nc2nccs2)o1 | 14% | 315% | 28µM* | 272% | 3% | 112
COc1ccc(/C=C(\C#N)C(=O)C(C)(C)n2cncn2)cc1 | 2% | 29% | 6% | 3.7µM* | 1% | -35
Cc1cccc(C)c1-n1nnnc1C1c2ccccc2C(=O)N1CCc1ccc(O)cc1 (centres undefined) | · | · | · | · | · | -20
Nc1ccc(C2=Nc3cccc4cccc(c34)N2)cc1 | 2% | ? | ? | 20% | -17% | 0
O=C(NC12CC3CC(CC(C3)C1)C2)N(Cc1ccccc1)Cc1ccncc1 | 0% | ? | 4% | -25% | -1% | 20
S=C(NCCSCc1ccc(Cl)cc1Cl)Nc1ccccc1 | ? | ? | -5% | ? | -22% | -62*
CN(C(=O)c1cc2sccc2n1C)C1CCCCC1 | 2% | 79% | -7% | 2.6µM* | 8% | 12
CC(=O)NCc1nc2cccnc2n1Cc1ccccc1 | · | · | 4% | · | · | -19
O=C(c1cc(COc2ccc(F)c(F)c2)on1)N1CCN(C2CCCCC2)C(=O)C1 | -14% | ? | -22% | -15% | -2% | 34
COc1ccc(/C(N)=N/OC(=O)c2cccc([N+](=O)[O-])c2)cc1OC | 5% | 9% | -20% | · | 0% | 20
Oc1cc2c(cc1O)[C@H]1c3ccc(O)c(O)c3OC[C@@]1(O)C2 | ? | 3.7µM* | 2.2µM* | 6.6µM* | -2% | -34
Cc1ccc([C@@H]2CC(=O)[C@@H]3CN(S(=O)(=O)c4ccccc4C)[C@H](c4ccc(Cl)cc4)C[C@@H]3N2S(=O)(=O)c2ccc(C)cc2)cc1 | · | · | · | · | · | -94*
Cc1nn(Cc2ccccc2)c(Cl)c1C(=O)Nc1ccc(OC(F)(F)F)cc1 | -28% | -11% | -2% | ? | -14% | -69*
O=C(NCc1ccco1)C1CCN(C(=O)Cc2ccccc2)CC1 | 1% | -2% | -16% | · | 3% | 27
CCOC(=O)c1c(C)n(Cc2ccco2)c2ccc(OC)cc12 | 13µM* | 0% | ? | · | 0% | -8
NC(=O)c1cc2c3ccccc3ccn2c1-c1ccccc1 | 4% | -1% | -15% | -58% | -5% | -99*
COc1ccc(-n2c(SCC(=O)Nc3cc(C)on3)nc3c(c2=O)SC(C)C3)cc1 (centres undefined) | · | · | · | · | · | -16
CCOc1ccc(C(=O)Nc2cc(-c3cn4cccnc4n3)ccc2C)cc1OCC | · | · | 1% | · | · | ?
COc1cc(Cl)c(C)cc1NC(=O)CSc1cc(-c2ccccc2)nc(C)n1 | · | · | 6% | · | · | -35
O=C(CCl)N=c1sccn1Cc1ccc(Cl)cc1Cl | 0.56µM* | ? | 13µM* | 12µM* | -8% | -99*
CC12CCC3C(CC=C4CC(O)CCC43C)C1C/C(=C\N1CCCC1)C2=O (centres undefined) | · | 0% | -19% | 13% | -1% | ·
COc1cc(Cl)c(C)cc1NC(=O)CC1CCCC1 | ? | 0% | 1% | ? | -7% | -4
COc1ccc(-n2c(N)c(C(=O)NCc3ccco3)c3nc4ccccc4nc32)cc1OC | ? | 13µM* | 40µM* | ? | 25% | -81*
O=C(Nc1cccc(Cl)c1N1CCCCC1)c1ccc(N2CCOCC2)c([N+](=O)[O-])c1 | -7% | -16% | 6% | 6.6µM* | -32% | -30
SMILES | HCV inhibitor | Pf growth 48h | Sm TGR inh | Pf growth 96h | SARS PLpro yeast | HCMV antiviral
CC(O)c1nc2ccccc2n1C/C=C/c1ccccc1 (centres undefined) | 2% | -21% | -2% | 13% | -2% | 61
O=C(c1ccc2c(c1)N(Cc1ccc(Cl)cc1)C(=O)c1ccccc1S2(=O)=O)N1CCc2ccccc21 | · | · | 1% | · | · | -26
O=C(NC1CCCc2ccccc21)c1ccc(Br)cc1 (centres undefined) | -19% | 11% | 4% | -29% | 2% | -17
CN(C)C(=O)c1ccc(-c2cc3c(Nc4ccc(OC(F)(F)F)cc4)nccc3n2C)cc1 | · | · | · | · | · | -25
O=S(=O)(NCCc1csc(-c2cccnc2)n1)c1cccc(F)c1 | 4% | 8% | -22% | 44% | -5% | -11
CC(=O)N1CCC2(CC1)C/C(=N\NC(=S)Nc1ccccc1F)c1cc(O)ccc1O2 | ? | -19% | 7% | 23% | 1% | -82*
COc1ccc(NC(=O)c2ccco2)cc1S(=O)(=O)N1CCOCC1 | -2% | 10% | 0% | 2% | 6% | 4
O=C(O)c1ccccc1C(=O)Nn1cnnc1 | -5% | -7% | 5% | 5% | 0% | 7
Cc1ccccc1C(=O)Oc1cc(N)n(S(=O)(=O)c2ccccc2)n1 | 15% | 6% | 6% | ? | -2% | 8
COc1cccc(CN2CCN(C(=O)c3ccc(-c4ccccc4)cc3)CC2)c1OC | -28% | -23% | · | 2.9µM* | -1% | -10
CC(=O)Nc1ccc(OS(=O)(=O)c2ccc([N+](=O)[O-])cc2)cc1 | -6% | 13µM* | 3% | 1% | -1% | -62*
CCOC(=O)c1cc(NC(=O)Cc2ccc(S(=O)(=O)N3CCOCC3)s2)cc(C(=O)OCC)c1 | ? | 10µM* | -3% | 5.2µM* | -10% | -23
O=[N+]([O-])c1cccc(-c2nc(-c3cccs3)c(-c3cccs3)[nH]2)c1 | 13µM* | ? | 9% | ? | -10% | 4
